Screening results: PubChem, National Center for Advancing Translational Sciences (NCATS)
Rows were chosen to be rich in hits. Some 21% of all compounds tested hit in one or more screens of this group.
IL-1B inflam inh: inflammasome signaling inhibition, IL-1 beta readout; 4.7% of 360,000 active; THP-1 LPS/ATP IL-1B secretion, AlphaLISA, 16 h; active compounds read low; activity change, % at 57.5 µM; AID 743279; in the data active = activity change below about -50%; inconclusive = mostly about -30% to -49%
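Secreted IL-1B measured by AlphaLISA bead assay after 16 h compound exposure of THP-1 cells; compounds (final up to 57.5 uM) added 1 h before LPS (250 ng/mL) and ATP (1.25 mM) stimulation; lower signal means less secretion.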
RORg inh: blocks mouse ROR gamma transcriptional activity. P51450. Drosophila S2 Gal4-RORgamma UAS-luciferase reporter, 20 h. Potency, µM (series often up to 53.6 µM), for inactives: at the top dose activity change, negative = inhibition, most hits filed as inhibitors. 5.4% of 310,000 active; also: potency is read from the fitted curve at half-maximal effect; nearly all actives have a fitted effect of over 60% in size
Target sequence (P51450 whole entry, looked up, the tested form may be a part): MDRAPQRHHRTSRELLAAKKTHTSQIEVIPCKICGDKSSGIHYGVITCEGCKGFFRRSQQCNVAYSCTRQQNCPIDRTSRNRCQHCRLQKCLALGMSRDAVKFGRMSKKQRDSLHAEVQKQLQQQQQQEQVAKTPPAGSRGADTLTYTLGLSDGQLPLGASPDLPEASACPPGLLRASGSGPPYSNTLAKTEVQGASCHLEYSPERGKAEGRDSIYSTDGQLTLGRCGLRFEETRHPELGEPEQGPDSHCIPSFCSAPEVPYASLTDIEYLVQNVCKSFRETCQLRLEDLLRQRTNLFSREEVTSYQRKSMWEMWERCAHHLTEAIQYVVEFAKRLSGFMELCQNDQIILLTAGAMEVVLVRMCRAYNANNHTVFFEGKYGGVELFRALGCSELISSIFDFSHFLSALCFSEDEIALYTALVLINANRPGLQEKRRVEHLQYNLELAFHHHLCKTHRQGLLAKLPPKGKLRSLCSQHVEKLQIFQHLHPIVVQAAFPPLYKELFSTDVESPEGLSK
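Read-out: Photinus luciferase luminescence; inhibitors lower reporter signal. Insect Schneider cells with Gal4-ROR gamma fusion under metallothionein promoter, UAS reporter; 700 uM final copper sulfate induction, 20 hr, ambient temperature.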
ELG1 repair inh: blocks ELG1-dependent DNA repair in HEK293T cells; HEK293T ELG1-luciferase reporter, luminescence, 16 h; DNA damage induced by 5-fluorouridine; Potency, µM (doses to about 46.1 µM), for the others: top-dose activity change, negative = inhibition, actives largely listed as inhibitors; 2.3% of 330,000 active; AID 504467; also: potency is read from the fitted curve at half-maximal effect; nearly all actives have a fitted effect of over 55% in size
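Luminescence from the luciferase reporter, measured 30 min after ONE-Glo reagent at room temperature, was the read-out. Beforehand, 2,000 cells per well were exposed for 16 hr at 37 °C to 5-fluorouridine together with compound or vehicle.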
TDP1 cell noCPT: qHTS for Inhibitors of human tyrosyl-DNA phosphodiesterase 1 (TDP1): qHTS in cells in absence of CPT; Potency, µM (top dose mostly 46.2 µM), for inactives: top-dose activity change, negative = growth inhibition, actives largely listed as inhibitors; 15% of 420,000 active; DT40 Tdp1-/- hTDP1 cells, no CPT, ATP luminescence, 48 h; also: potency is read from the fitted curve at half-maximal effect; nearly all actives have a fitted effect of over 55% in size
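Growth of hTDP1-complemented DT40 Tdp1-knockout cells is measured by ATP luminescence after at least 48 hr compound exposure at 37 °C, with DMSO substituting for the 20 nM CPT used in the parallel screen.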
Gal4-VP16 FLuc: Gal4-VP16 reporter inhibition counter-screen | Drosophila S2 Gal4-VP16 UAS-luciferase, luminescence, 20 h | Potency, µM (series often up to 53.6 µM), inactives show at the highest dose activity, negative = inhibition, most hits filed as inhibitors | 3.5% of 310,000 active | AID 2546;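 also: Gal4-VP16 expression switched on by copper sulfate through the metallothionein promoter; potency is read from the fitted curve at half-maximal effect; nearly all actives have a fitted effect of over 50% in size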
DT40 TDP1 CPT: DT40-hTDP1 cell growth loss with CPT. AID 686979. Potency, µM (doses to about 46.2 µM), for inactives: at the highest dose activity change, negative = growth inhibition, usual class: inhibitors. 12% of 420,000 active. chicken DT40 Tdp1-/-;hTDP1 cells + 20 nM CPT, ATP luminescence, 48 h; also: potency is read from the fitted curve at half-maximal effect; nearly all actives have a fitted effect of over 55% in size
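Chicken DT40 Tdp1-/- cells stably complemented with human TDP1 were seeded at 400 cells/well in medium containing 20 nM camptothecin, exposed to pin-transferred compounds, and grown at 37 °C for at least 48 hr. Viability was read as ATP luminescence.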
* = called active by the depositor; ? = inconclusive; nt = not tested or not shown; ! = repeats disagree; [ ] = remark or other dose. Unless noted, calls follow the shape of the dose curve; as a rule, active = well fitted curve in the direction sought with a large enough effect; inconclusive = small, poorly fitted or top-dose-only effect, or another doubt; inactive = no such curve, though single readings can be large; an effect the other way counts as inactive or inconclusive. % is scaled to controls: 0 for no effect and ±100 for the full control effect.

SMILES	IL-1B inflam inh	RORg inh	ELG1 repair inh	TDP1 cell noCPT	Gal4-VP16 FLuc	DT40 TDP1 CPT
CC(C)CCn1c(=O)c(C(=O)NCc2ccc3c(c2)OCO3)c(O)c2ccccc21	78.8	?	6.8%	?	?	?
c1cncc([C@@H]2CCCCN2)c1	nt	-9.8%	nt	?	-11.0%	?
CCCCCCCCCCCCCCCC[n+]1ccccc1	-91.8*!	?	nt	0.326µM*	15.8µM*	0.651µM*
c1ccc(N2CCCC3(CCNCC3)C2)nc1	nt	19.3%	nt	16.4µM*	5.8%	?
CN1C2CCCC1CC(=O)C2	nt	10.6%	nt	nt	2.6%	nt
CCN(CC)C(=O)/C(Cl)=C(\C)OP(=O)(OC)OC	nt	-25.5%[10 µM]	nt	-2.7%	-7.4%	-3.7%
CNCC(O)c1ccc(OC(=O)C(C)(C)C)c(OC(=O)C(C)(C)C)c1 (stereo unspecified)	?	nt	16.2%	?	nt	9.03µM*!
Cc1c(C(=O)c2ccc3ccccc3c2)c2cccc3c2n1[C@H](CN1CCOCC1)CO3	nt	27.1%	nt	?	-21.3%	11.9µM*
Cc1[nH]c2ccccc2c1CN1CCCCC1	-10.7	nt	nt	3.66µM*	nt	1.64µM*
CC(=O)O[C@H]1C[C@H](O[C@H]2[C@@H](O)C[C@H](O[C@H]3[C@@H](O)C[C@H](O[C@H]4CC[C@@]5(C)[C@H](CC[C@@H]6[C@@H]5C[C@@H](O)[C@]5(C)[C@@H](C7=CC(=O)OC7)CC[C@]65O)C4)O[C@@H]3C)O[C@@H]2C)O[C@H](C)[C@H]1O[C@@H]1O[C@H](CO)[C@@H](O)[C@H](O)[C@H]1O	nt	nt	nt	0.335µM*	nt	0.376µM*
CCOc1cc(CNCCc2c[nH]c3ccccc23)cc(Cl)c1OCC	-96.6*	-38.3%	15.9%	18.4µM*	?	16.4µM*
COc1ccccc1C(=O)Nc1ccc2nc(SCC(=O)N3CCCc4ccccc43)sc2c1	nt	nt	nt	2.91µM*	nt	5.17µM*
c1cc(CN2CCC3(CCNCC3)CC2)ccn1	nt	-19.3%	nt	-2.3%	-11.3%	-0.6%
CNC(C)C(O)c1ccc(O)cc1 (stereo unspecified)	nt	-7.4%	nt	3.0%	-5.0%	2.0%
Cc1ccc(CN2C3CCCC2CC(NC(=O)Nc2cccc(F)c2)C3)cc1 (stereo unspecified)	-69.7*	-12.9%	-0.9%	14.6µM*	1.7%	?
N#CC(C#N)=Cc1cccnc1	-86.0*	10.7%	10.9%	9.2µM*	4.3%	9.2µM*
c1cc2c(c(NC3=NCCN3)c1)CCCC2	nt	-11.4%[10 µM]	nt	?	-1.9%	?
N#Cc1ccc(CN2CCCC3(CCN(C(=O)Oc4ccccc4)CC3)C2)cc1	nt	-6.2%	nt	-24.5%	-7.5%	-15.4%
O=C1C[C@@H]2OCC=C3CN4CC[C@]56c7ccccc7N1[C@H]5[C@H]2[C@H]3C[C@H]46	nt	nt	nt	-18.2%	nt	nt
C=CCC1=C(C)C(OC(=O)C2C(C=C(C)C)C2(C)C)CC1=O (stereo unspecified)	nt	nt	nt	24.3µM*	nt	?
CN1Cc2c(c(C#N)c(N)n(C)c2=S)CC1(C)C	0.6	-28.5%	-3.0%	8.6%	0.3%	?
Cc1ncoc1C(=O)NCC1=C(c2ccc(S(C)(=O)=O)cc2)C[C@@H]2CC[C@H]1N2Cc1ccco1	-6.8	nt	nt	3.8%	nt	2.5%
CC(=O)[C@]1(O)CCC2C3CCC4=CC(=O)CC[C@@]4(C)C3CC[C@]21C (stereo partly specified)	nt	-2.5%	nt	-5.1%	-5.6%	?
[N-]=[N+]=CC(=O)OCC(N)C(=O)O (stereo unspecified)	nt	-24.5%	nt	nt	-0.5%	nt
COC(=O)C12CCc3cc(OC)ccc3C1=CC(=O)C2 (stereo unspecified)	-0.7	nt	nt	?	nt	11.5%
SMILES	IL-1B inflam inh	RORg inh	ELG1 repair inh	TDP1 cell noCPT	Gal4-VP16 FLuc	DT40 TDP1 CPT
O=P(c1ccccc1)(c1ccccc1)N1CC2(CC2)CC(O)(c2ccccc2)C1 (stereo unspecified)	nt	-1.3%	nt	nt	3.8%	nt
Cc1[nH]c2ccccc2c1CN(C)C	nt	9.3%	nt	?	-2.1%	?
FC(F)(F)c1ccc(-c2ccc3c(c2)CNCc2cnnn2-3)cc1	-17.6	nt	nt	?	nt	?
O=c1c2ccccc2nc(/C=C/c2ccc(O)cc2)n1-c1ccc(O)cc1	-13.7	-24.5%	-29.8%	?	0.9%	?
C/C=C(\C)C(=O)N[C@@H](c1ccccc1)[C@@H](O)C(=O)O[C@H]1C[C@@]2(O)[C@@H](OC(=O)c3ccccc3)C3[C@](C)(C(=O)[C@H](OC(C)=O)C(=C1C)C2(C)C)[C@@H](O)C[C@H]1OC[C@@]31OC(C)=O (stereo partly specified)	19.9	?	17.7%	0.0103µM*	-25.3%	0.013µM*
C[C@]12CC[C@H](O)CC1=CCC1C2CC[C@]2(C)C(=O)CC[C@@H]12 (stereo partly specified)	nt	-15.9%	nt	29.9µM*	2.7%	29.9µM*
CN(C(=O)Cc1ccc(Cl)c(Cl)c1)[C@H](CN1CCCC1)c1ccccc1	nt	-24.2%	nt	11.6µM*	2.4%	14.6µM*
C=C(C)C(=O)CP(=O)(OCC)OCC	nt	?	nt	nt	4.5%	nt
COc1cccc(OC)c1C(=O)Nc1nc(N)n(-c2ccccc2)n1	-21.4	-19.4%	-8.4%	-1.4%	5.5%	2.1%
CC(=O)[C@H]1CC[C@H]2[C@@H]3CC[C@@H]4C[C@H](O)CC[C@]4(C)[C@H]3CC[C@]12C	nt	nt	nt	-19.7%	nt	-9.2%
COC(=O)N1CCN(C(=O)Cc2ccc(Cl)c(Cl)c2)C(CN2CCCC2)C1 (stereo unspecified)	nt	1.6%	nt	?	-11.3%	-5.0%
Cc1c(C(=O)NCc2cccc(C(F)(F)F)c2)sc(=O)n1Cc1ccc(C(=O)N(C)C)cc1	-15.9	nt	nt	14.6µM*	nt	?
CC(=O)OC1CC(OC2C(O)CC(OC3C(O)CC(OC4CCC5(C)C(CCC6C5CCC5(C)C(C7=CC(=O)OC7)CCC65O)C4)OC3C)OC2C)OC(C)C1OC1OC(CO)C(O)C(O)C1O (stereo unspecified)	-71.1*	nt	nt	0.411µM*	nt	0.581µM*
